According to ChEMBL document CHEMBL3988442, “University of Dundee, Small-Polar-MMV Screening Library” (2021):
In all, about 48,000 compounds went through this assay and about 13,000 (27%) showed an effect of 50% or more. The list shows a part of the results.

System: Wolbachia pipientis
Assay: Anti-Wolbachia Cell-Based Screen
Format: functional
Set-up: scale not given: in the data most compounds retested in dose-response had high values
Conditions: 5 µM

SMILES	Percent Effect [%]
CCN(CC)C1COc2ccc(Br)cc2C1=O (stereo unspecified)	104.3
COCCN1CCC2(CC1)CC(N1CCOCC1)c1ccc(C)cc12.O=C(O)C(F)(F)F.O=C(O)C(F)(F)F (stereo unspecified)	-12.46
O=C(NCC(O)c1ccc(F)cc1F)c1ccccc1 (stereo unspecified)	4.07
Cc1ccc(N2CC3(CCN(C(=O)c4ccoc4)C3)C2)nn1	11.71
NCC(=O)N1CCCCC1c1ccc(F)cc1 (stereo unspecified)	-11.61
COCCCC(=O)Nc1[nH]nc(-c2ccncc2)c1C	2.915
CCN1CC(CN(C)Cc2nc(-c3ccc(F)cc3F)oc2C)CC1=O (stereo unspecified)	223.2
COCCNC(=O)NCCc1cccc(OC)c1O	-1.079
CCOCc1ncn2c1CN(S(=O)(=O)c1cccs1)CCC2	-7.324
CNc1ncc(CN(C)c2nc(C3CCCC3)nc3c2cnn3C)cn1	113.7
CCN1CCN(C(=O)c2csnn2)c2ccccc21	3.89
Cc1c(F)cc(C(=O)NCC(F)(F)F)cc1NCC(=O)N(C)C	4.918
O=C(C1CCCOC1)N1CCc2ccc(F)cc21 (stereo unspecified)	-7.553
COc1ccc2c(=O)n(CC3CCNC3)ccc2c1OC (stereo unspecified)	10.36
COc1cccc(COCC(=O)N2CCCC2Cn2cccn2)c1 (stereo unspecified)	116
Cc1noc(C)c1CN1CCc2ncnc(-c3cccnc3)c2CC1.O=C(O)C(F)(F)F.O=C(O)C(F)(F)F	104.6
O=C(c1ccc[nH]1)N1Cc2nccn2CC(COc2cccnc2)C1 (stereo unspecified)	86.9
O=C1CN(Cc2nnc(-c3ccc(Cl)cc3)o2)CCN1	-10.36
Cc1ccc2cc(CN(C)Cc3ccncn3)c(=O)[nH]c2c1	-11.97
Cc1cnn(CCNCC(=O)Nc2ccc(Br)cn2)c1	-4.986
O=C(c1ccc(Cl)cc1)N1CCC2(CC1)C(=O)Nc1ccccc12	0.2295
Cc1cccc(C(C(=O)NC(C)(C)CN2CCCC2)N(C)C)c1 (stereo unspecified)	106.7
Cc1cc(CN(C)c2nc(-c3ccco3)nc3c2CCN(C)CC3)on1	70.19

SMILES	Percent Effect [%]
CN1CCCN(C(=O)c2cc3c(s2)CCN3C(=O)c2ccccc2)CC1	-3.728
CCN1C[C@@H]2[C@@H](OC)CCN(C(=O)c3cc(C)nn3CC)[C@@H]2C1.O=C(O)C(F)(F)F	-7.784
Cc1nc2c(c(NC(C)C)n1)CCN(Cc1cccnc1)CC2.O=C(O)C(F)(F)F.O=C(O)C(F)(F)F	-13.98
CC1(C)CN(S(=O)(=O)N2CCOCC2)CC1c1ccccc1 (stereo unspecified)	-33.51
COC(=O)C(C)N1CCCc2cc(OC)ccc2C1 (stereo unspecified)	-9.406
CNC(=O)[C@@]12CCO[C@@H]1CCN(Cc1cccc(C)c1)C2.O=C(O)C(F)(F)F	5.352
CN(CCN1CCCCC1)C(=O)c1cc(CN2CCOCC2)on1	7.335
CN1N=C(C(=O)Nc2cc(F)ccc2OCC2CCCO2)CCC1=O (stereo unspecified)	0.7919
COc1ccc2c(c1)OCC(CNc1cc(N)nc(SC)n1)C2 (stereo unspecified)	101.5
CCN(C)c1ncnc2c1CCN(C(=O)[C@H]1CCCO1)CC2	4.637
Cc1cc(N2CCCC(c3[nH]ncc3Cc3ccccc3)C2)nc(N)n1 (stereo unspecified)	51.86
COc1ccc(C)cc1C1(CNc2cn[nH]c(=O)c2Cl)CCOCC1	1.939
N[C@H]1CN(S(=O)(=O)c2cccnc2)C[C@@H]1C1CC1	-0.9551
CCC1(C(=O)O)CCCN(CCOCc2ccccc2)C1 (stereo unspecified)	2.602
CCN1CCO[C@@H]2CN(C(=O)c3cocn3)C[C@@H]2C1.O=C(O)C(F)(F)F	-9.016
CNc1cc(C)nc(N2CCC3(CC2)[C@H](O)C[C@@H]3OCCN(C)C)n1	-28.04
COC(CNC(=O)c1ccc(NC(C)=O)cc1)c1cccc(Cl)c1 (stereo unspecified)	-77.03
O=c1[nH]nc(CNCc2ccc(OC34CCCN(CC3)C4)cc2)[nH]1 (stereo unspecified)	93.23
CC(C)CC(=O)N1CCN(c2cc(N(C)C)cnn2)CC1	10.83
Cc1ccc(N2CCC(NC(C)c3ccc(C)o3)CC2)nc1 (stereo unspecified)	5.031
CCn1cc(CN2CCCn3nc(CNS(C)(=O)=O)cc3C2)c(C)n1	-7.534
CN(Cc1cccc(F)c1)C(=O)CS(=O)(=O)Cc1ccc(Cl)c(Cl)c1	7.071
Cc1nccnc1-n1c(COCC(=O)O)nc2c(C)cccc21	-2.278

SMILES	Percent Effect [%]
O=C(O)c1cccnc1CN1CCCCC1CCc1cccs1 (stereo unspecified)	113
Cc1ccc(CNc2nc(O)cc(C3CC(=O)N(C)C3)n2)cc1 (stereo unspecified)	96.21
CCCN1CCN(C(=O)c2ccc3nc(C)oc3c2)[C@H]2CS(=O)(=O)C[C@H]21	-5.857
COc1ncnc(N(C)C)c1NC(=O)c1cscc1C	-1.164
Cc1ccc(C(=O)N2C[C@@H]3CN(c4ncccn4)C[C@@H]3C2)cn1	1.13
CCn1ncnc1CN1CCC(CNC(=O)c2cccnc2O)C1 (stereo unspecified)	102.6
Cc1nc(CO[C@@H]2CN(Cc3cnn(C)c3)[C@@H]3COC[C@@H]32)cs1.O=C(O)C(F)(F)F	-7.827
Cc1nc(CN2CCN(Cc3ccoc3)Cc3cccnc32)cs1.O=C(O)C(F)(F)F.O=C(O)C(F)(F)F.O=C(O)C(F)(F)F	3.214
NC(=O)CN1CCCC(C(=O)N2CCC(O)(c3ccccc3)CC2)C1 (stereo unspecified)	-6.911
Cc1nccn1CCCn1cncc1-c1ccc2c(c1)CCC(C)N2C.Cl (stereo unspecified)	102.7
COC(=O)c1cccc(S(=O)(=O)NC(=O)COC2CCCC2)c1	86.25
CC(C)(C)CC(=O)N1CSCC1C(=O)NCc1cccc(C#N)c1 (stereo unspecified)	-25.6
Cc1ncnc(NCc2cc3n(n2)CCCN(S(C)(=O)=O)C3)c1C	3.244
CN(C)CCN(Cc1ccccc1)C(=O)CN1CCCNC1=O	-13.77
Cc1csc(CNc2cnn(CC(C)C)c2)n1	-6.579
CCSCc1ccc(C(=O)N2CCCN(CC)CC2)cc1	93.96
Clc1ccc2cccnc2c1CN1CCn2c(nnc2C2CC2)C1	-29.6
CCc1ccc(CN(C/C=C/c2ccccc2)CCOC)nc1	-1.399
O=C(CCc1ccc(Cl)s1)N1CCCC(n2cncn2)C1 (stereo unspecified)	2.271
C[C@@H](N)C(=O)N1CC2(CCNCC2)c2cc(Cl)ccc21.Cl.Cl	85.61
CCc1c(C(=O)N2CCC3(CCCN(CCO)C3=O)C2)csc1C (stereo unspecified)	7.73
CCN1CCOCC2(CCCN(c3nncs3)C2)C1 (stereo unspecified)	-9.534
CCc1cnc(N)nc1N1CCN(C(C)=O)CC1	-3.404

SMILES	Percent Effect [%]
O=C(c1cncs1)N1CCC(c2cnccn2)CC1	100.4
Cc1cnn(CC2CCCN2CC(=O)Nc2nncs2)c1 (stereo unspecified)	1.96
CN(C)C(=O)N1CCC2(CC1)CNc1ccc(F)cc12.Cl	-3.877
O=C(N[C@@H]1CCNC[C@H]1O)c1ccc(O)c(Cl)c1	22.9
CCc1cnc(N2CCC3(CCN(CC)C3=O)CC2)nc1	-13.53
Br.Cc1ccc(OCCSC2=NCCN2)cc1	1.775
CC(=O)NCC(=O)N1CCc2c(CNc3ncccn3)cncc2C1.Cl	-3.566
CS(=O)(=O)N1CCCCCC1C1CCN(Cc2nc(C3CC3)no2)CC1 (stereo unspecified)	-7.435
COC(=O)c1ccccc1NC(=O)c1c(C)cn(C)c1CC(=O)O	101.4
Cc1[nH]c(=O)[nH]c(=O)c1CC(=O)N1CCC(Oc2ccc(F)cc2)CC1	-20.3
O=C(CCc1cccs1)N1CCc2[nH]nc(COc3ccccc3)c2C1	98.05
COc1ccc(CN(C(=O)C2CCCOC2)c2ccncc2)cc1 (stereo unspecified)	-5.222
Cn1cc(C(=O)N2C[C@@H]3COC[C@]3(COCc3cccnc3)C2)cn1	5.656
Cc1nccn1-c1ccc(C(C)NCCc2ccccn2)cc1 (stereo unspecified)	8.244
c1ccn2c(SCC3CN=C(N4CCOCC4)S3)ncc2c1 (stereo unspecified)	6.715
Cc1nc(C)c(CN2CCOC(CNc3cccnn3)C2)s1 (stereo unspecified)	87.52
Cc1nc(C)n(Cc2cccc(NC(=O)N(C)CCC(C)O)c2)n1 (stereo unspecified)	-6.821
Cc1ccccc1C(C(=O)N1CCN(C(=O)c2ccc[nH]2)CC1)N(C)C (stereo unspecified)	2.077
O=C(CCc1cc(O)no1)N1CCC(Cc2ccc(F)cc2)CC1	-4.234
CC1(C)CC(N(Cc2cccnc2)Cc2cccc(F)c2)CC(C)(C)N1.O=C(O)CC(O)(CC(=O)O)C(=O)O	152.9
Cc1cc(C)n(C2CN(CC(=O)NC3CCOCC3)C2)n1	-6.139
Cc1nc(C)n(CC2CN(CCCOc3ccccc3C)CCO2)n1 (stereo unspecified)	-2.427
Cc1nn(C)c2nc(NC3CCNCC3)sc12	10.32

SMILES	Percent Effect [%]
O=C(NCc1ccc(CN2CCCCC2)cc1)Nc1cccnc1	-23.63
CCc1ccc(CNC(=O)CCNS(=O)(=O)c2cn(C)c(C)n2)s1	-8.825
CSCC(C)(O)CNC(=O)c1cc(Cl)ccc1Cl (stereo unspecified)	2.772
Cc1cnccc1N1CCCN(C(=O)CCCn2ccnc2C)CC1	-4.474
Cn1cc(NC(=O)NCc2ccoc2)ccc1=O	13.17
O=c1[nH]ccc2cc(-c3cc(O)cc(CCC4CCCCN4)c3)ccc12 (stereo unspecified)	-30.56
CCn1cc(CN2CCC(O)(Cn3nc(C)ccc3=O)CC2)cn1	106.9
CCn1cc(N2Cc3nc(N4CCOCC4)ncc3C2=O)cn1	28.99
O=C(O)C(F)(F)F.O=S(=O)(c1ccccc1)N1CCC2(CCCN2Cc2cccc(Cl)c2)C1 (stereo unspecified)	-34.27
O=C(NCC[S+]([O-])Cc1ccccc1)c1ccc2[nH]c(=O)[nH]c2c1 (stereo unspecified)	105
CCN(CC)C1CCN(c2ncnc3c2CCN(C(=O)C2CC2)C3)C1 (stereo unspecified)	-6.613
Cc1cccc(CN2CCCCC2c2n[nH]cc2-c2cc(C)no2)c1.Cl (stereo unspecified)	91.3
CC(C(=O)Nc1ccc(N2CCCCC2)nc1)n1ccnc1 (stereo unspecified)	105.1
Cn1cccc1C(=O)N1C[C@@H]2C[C@@H](c3nc(C4CC4)cs3)O[C@@H]2C1.O=C(O)C(F)(F)F	215.5
CC(c1cccc(-c2ncccc2F)c1)N(C)C (stereo unspecified)	118.4
O=C(CN1CCN(C(=O)c2cccc(-c3ccoc3)c2)CC1)C1CC1	-1.743
CC(NCc1cccc(S(=O)(=O)N(C)C)c1)c1cccnc1 (stereo unspecified)	-5.764
COCCNc1nnc(-c2ccccn2)s1	158.8
CC(C)=CCCC(C)CN1CCC(n2cc(C(C)(C)O)nn2)CC1 (stereo unspecified)	-10.5
